Screen size: about 5,500 compounds; about 2,000 (36%) were called active. About 18% were inconclusive and are not listed. Cut-off read from the data, not from the text of the source: active = normalized growth mostly below about 0.91 (no sharp cut-off); inconclusive = no clear call, values can overlap the other calls; inactive = mostly above about 0.92. This is one part of the list.
Experiment: chemical genetic growth profiling, strain panel (AID 1159580);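 note: tested at 20 µM; growth read once vehicle control cultures reached saturation at 30 °C; 1 = growth at the plate median or of vehicle wells; lower values mean less growth of the strain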
Conditions: S. cerevisiae deletion strains, growth OD
[1] = locus YAL021C, strain ccr4, stronger effect = lower value
[2] = locus YAL026C, strain drs2, stronger effect = lower value
[3] = locus YAL030W, strain snc1, stronger effect = lower value
[4] = locus YBL061C, strain skt5, stronger effect = lower value
[5] = locus YBR009C, strain hhf1, stronger effect = lower value
[6] = locus YBR023C, strain chs3, stronger effect = lower value
[7] = locus YBR171W, strain sec66, stronger effect = lower value
[8] = locus YBR231C, strain swc5, stronger effect = lower value
[9] = locus YBR279W, strain paf1, stronger effect = lower value
[10] = locus YCL011C, strain gbp2, stronger effect = lower value
[11] = locus YCL016C, strain dcc1, stronger effect = lower value
[12] = locus YCL069W, strain vba3, stronger effect = lower value
[13] = locus YCR088W, strain abp1, stronger effect = lower value
[14] = locus YDL005C, strain med2, stronger effect = lower value
[15] = locus YDL040C, strain nat1, stronger effect = lower value
[16] = locus YDR001C, strain nth1, stronger effect = lower value
[17] = locus YDR069C, strain doa4, stronger effect = lower value
[18] = locus YDR137W, strain rgp1, stronger effect = lower value
[19] = locus YDR159W, strain sac3, stronger effect = lower value
[20] = locus YDR297W, strain sur2, stronger effect = lower value
[21] = locus YDR334W, strain swr1, stronger effect = lower value
[22] = locus YDR335W, strain msn5, stronger effect = lower value
[23] = locus YDR392W, strain spt3, stronger effect = lower value
[24] = locus YEL003W, strain gim4, stronger effect = lower value
[25] = locus YEL037C, strain rad23, stronger effect = lower value
[26] = locus YEL061C, strain CIN8 (second series), stronger effect = lower value
[27] = locus YER015W, strain faa2, stronger effect = lower value
[28] = locus YER016W, strain bim1, stronger effect = lower value
[29] = locus YER111C, strain swi4, stronger effect = lower value
[30] = locus YER155C, strain BEM2 (second series), stronger effect = lower value
[31] = locus YFR010W, strain ubp6, stronger effect = lower value
[32] = locus YGL167C, strain pmr1, stronger effect = lower value
[33] = locus YGL173C, strain kem1, stronger effect = lower value
[34] = locus YGL227W, strain vid30, stronger effect = lower value
[35] = locus YGL240W, strain doc1, stronger effect = lower value
[36] = locus YGL253W, strain hxk2, stronger effect = lower value
[37] = locus YHR013C, strain ard1, stronger effect = lower value
[38] = locus YHR027C, strain rpn1, stronger effect = lower value
[39] = locus YHR030C, strain SLT2, stronger effect = lower value
[40] = locus YHR079C, strain IRE1, stronger effect = lower value
[41] = locus YHR142W, strain chs7, stronger effect = lower value
[42] = locus YJL092W, strain hpr5, stronger effect = lower value
[43] = locus YJL095W, strain BCK1 (second series), stronger effect = lower value
[44] = locus YJL095W, strain BCK1, stronger effect = lower value
[45] = locus YJL115W, strain asf1, stronger effect = lower value
[46] = locus YJL129C, strain trk1, stronger effect = lower value
[47] = locus YJL154C, strain vps35, stronger effect = lower value
[48] = locus YJL164C, strain tpk1, stronger effect = lower value
[49] = locus YJL166W, strain qcr8, stronger effect = lower value
[50] = locus YJL187C, strain SWE1, stronger effect = lower value
[51] = locus YJR066W, strain TOR1, stronger effect = lower value
[52] = locus YKL160W, strain elf1, stronger effect = lower value
[53] = locus YKR026C, strain gcn3, stronger effect = lower value
[54] = locus YKR091W, strain srl3, stronger effect = lower value
[55] = locus YLL001W, strain dnm1, stronger effect = lower value
[56] = locus YLL026W, stronger effect = lower value
[57] = locus YLL041C, strain sdh2, stronger effect = lower value
[58] = locus YLR027C, strain aat2, stronger effect = lower value
[59] = locus YLR113W, strain HOG1, stronger effect = lower value
[60] = locus YLR221C, strain rsa3, stronger effect = lower value
[61] = locus YLR258W, strain gsy2, stronger effect = lower value
[62] = locus YLR262C, strain YPT6 (second series), stronger effect = lower value
[63] = locus YLR320W, strain mms22, stronger effect = lower value
[64] = locus YLR342W, strain FKS1, stronger effect = lower value
[65] = locus YLR357W, strain rsc2, stronger effect = lower value
[66] = locus YLR370C, strain arc18, stronger effect = lower value
[67] = locus YLR384C, strain iki3, stronger effect = lower value
[68] = locus YML120C, strain ndi1, stronger effect = lower value
[69] = locus YMR058W, strain fet3, stronger effect = lower value
[70] = locus YMR125W, strain sto1, stronger effect = lower value
[71] = locus YMR129W, stronger effect = lower value
[72] = locus YMR205C, strain PFK2, stronger effect = lower value
[73] = locus YMR231W, strain pep5, stronger effect = lower value
[74] = locus YNL071W, strain lat1, stronger effect = lower value
[75] = locus YNL183C, strain NPR1, stronger effect = lower value
[76] = locus YNL209W, strain ssb2, stronger effect = lower value
[77] = locus YNL248C, strain rpa49, stronger effect = lower value
[78] = locus YNL322C, strain KRE1 (second series), stronger effect = lower value
[79] = locus YNR049C, strain mso1, stronger effect = lower value
[80] = locus YOR001W, strain rrp6, stronger effect = lower value
[81] = locus YOR070C, strain gyp1, stronger effect = lower value
[82] = locus YOR080W, strain dia2, stronger effect = lower value
[83] = locus YOR083W, strain WHI5, stronger effect = lower value
[84] = locus YOR106W, strain vam3, stronger effect = lower value
[85] = locus YOR231W, strain MKK1, stronger effect = lower value
[86] = locus YOR265W, strain rbl2, stronger effect = lower value
[87] = locus YOR270C, strain vph1, stronger effect = lower value
[88] = locus YOR290C, strain snf2, stronger effect = lower value
[89] = locus YPL051W, strain arl3, stronger effect = lower value
[90] = locus YPL078C, strain atp4, stronger effect = lower value
[91] = locus YPL106C, strain sse1, stronger effect = lower value
[92] = locus YPL240C, strain hsp82, stronger effect = lower value
[93] = locus YPL256C, strain CLN2, stronger effect = lower value
[94] = locus YAL013W, strain DEP1, stronger effect = lower value
[95] = locus YDR150W, strain NUM1, stronger effect = lower value
[96] = locus YGR078C, strain PAC10, stronger effect = lower value
[97] = locus YPL055C, strain LGE1, stronger effect = lower value

Measured: normalized growth

Cc1c(Nc2ncccc2C(=O)O)cccc1C(F)(F)F
inactive: [1] 0.937 | [2] 0.979 | [3] 0.981 | [4] 0.981 | [5] 0.967 | [6] 0.99 | [7] 0.969 | [8] 1.01 | [9] 0.987 | [10] 0.979 | [11] 0.975 | [12] 0.985 | [13] 0.979 | [14] 0.986 | [15] 0.981 | [16] 0.964 | [17] 0.966 | [18] 0.979 | [19] 0.999 | locus YDR195W, strain ref2 0.955 | [20] 0.996 | [21] 0.961 | [22] 0.983 | [23] 1 | [24] 0.974 | [25] 0.989 | [26] 0.981 | [27] 0.988 | [28] 0.978 | [29] 0.963 | [30] 1.01 | [31] 0.978 | [32] 0.952 | [33] 0.984 | [34] 0.978 | [35] 1.02 | [36] 0.968 | [37] 0.958 | [38] 0.971 | [39] 0.947 | [40] 0.974 | [41] 0.96 | [42] 0.961 | [43] 0.983 | [44] 0.989 | [45] 0.958 | [46] 0.955 | [47] 0.972 | [48] 0.97 | [49] 0.994 | [50] 0.992 | [51] 0.928 | [52] 0.967 | [53] 0.972 | [54] 0.97 | [55] 0.981 | [56] 0.978 | [57] 0.953 | [58] 0.993 | [59] 0.991 | [60] 0.997 | [61] 0.969 | [62] 1.02 | [63] 1.01 | [64] 0.988 | [65] 0.952 | [66] 0.963 | [67] 1 | [68] 0.974 | [69] 0.972 | [70] 0.945 | [71] 0.972 | [72] 0.977 | [73] 0.983 | [74] 0.981 | [75] 0.954 | [76] 0.983 | [77] 0.996 | [78] 0.97 | [79] 0.962 | [80] 0.983 | [81] 0.989 | [82] 0.979 | [83] 0.98 | [84] 0.957 | [85] 0.982 | [86] 0.968 | [87] 0.983 | [88] 0.943 | [89] 1.01 | [90] 0.951 | [91] 0.982 | [92] 0.98 | [93] 0.951

O=C(O)c1ccccc1Nc1ccccc1
active: locus YCL061C, strain MRC1, stronger effect = lower value 0.892 | [12] 0.907 | [13] 0.907 | [16] 0.892 | [25] 0.913 | [26] 0.899 | [29] 0.908 | [34] 0.909 | [39] 0.482 | [40] 0.395 | [42] 0.893 | [44] 0.502 | [45] 0.901 | [46] 0.847 | [47] 0.894 | [51] 0.392 | [53] 0.903 | [54] 0.927 | [57] 0.925 | [59] 0.291 | [62] 0.832 | [71] 0.889 | [75] 0.367 | [78] 0.871 | [85] 0.413 | [92] 0.924 | [93] 0.36
inactive: [94] 1.01 | [1] 0.953 | [2] 0.921 | [3] 0.94 | locus YAL040C, strain CLN3, stronger effect = lower value 1.01 | [4] 0.946 | [5] 0.992 | [6] 0.951 | [7] 0.894 | [8] 0.966 | [9] 0.964 | [10] 0.922 | [11] 0.961 | [14] 0.957 | [15] 0.944 | [17] 1.01 | [18] 0.86 | [95] 0.994 | [19] 0.957 | locus YDR195W, strain ref2 1.05 | [20] 0.929 | [21] 0.926 | [22] 0.941 | locus YDR363W, strain ESC2, stronger effect = lower value 1.01 | [23] 0.852 | [24] 0.924 | locus YER002W, strain NOP16, stronger effect = lower value 0.941 | [27] 0.947 | [28] 0.972 | [30] 0.909 | [31] 0.989 | [32] 0.92 | [33] 0.954 | [35] 0.985 | [36] 0.926 | [96] 0.964 | [37] 0.989 | [38] 0.938 | [41] 0.908 | [43] 0.938 | [48] 0.957 | [49] 0.97 | [50] 0.971 | [52] 0.938 | [55] 0.966 | [56] 0.934 | [58] 0.956 | [60] 0.962 | [61] 0.961 | [63] 0.99 | [64] 0.923 | [65] 1.03 | [66] 0.945 | [67] 0.934 | [68] 0.963 | [69] 0.935 | [70] 0.988 | [72] 1 | [73] 0.933 | [74] 0.929 | locus YNL128W, strain TEP1, stronger effect = lower value 0.973 | locus YNL175C, strain NOP13, stronger effect = lower value 0.935 | locus YNL197C, strain WHI3, stronger effect = lower value 0.927 | [76] 0.949 | locus YNL224C, strain SQS1, stronger effect = lower value 0.94 | [77] 0.99 | [79] 0.922 | [80] 0.951 | [81] 0.945 | [82] 0.959 | locus YOR083W, strain WHI5 (second series), stronger effect = lower value 0.982 | [83] 0.929 | [84] 0.956 | [86] 0.941 | [87] 0.97 | [88] 0.934 | [89] 0.933 | [97] 1.01 | [90] 0.914 | [91] 1.01

O=C(/C=N\Nc1ccccc1)Nc1ccccc1C(=O)O
active: [96] 0.92 | locus YLR039C, strain RIC1, stronger effect = lower value 0.297 | locus YLR085C, strain ARP6, stronger effect = lower value 0.666 | locus YLR262C, strain YPT6, stronger effect = lower value 0.242 | locus YPL241C, strain CIN2, stronger effect = lower value 0.792
inactive: [94] 0.975 | locus YBR229C, strain ROT2, stronger effect = lower value 0.98 | locus YDL101C, strain DUN1, stronger effect = lower value 0.99 | locus YDL134C, strain PPH21, stronger effect = lower value 0.99 | [95] 0.883 | locus YEL061C, strain CIN8, stronger effect = lower value 0.986 | locus YGR229C, strain SMI1, stronger effect = lower value 1.02 | [39] 0.716 | locus YHR087W, strain rtc3, stronger effect = lower value 0.92 | [50] 0.983 | locus YJR043C, strain POL32, stronger effect = lower value 0.989 | locus YJR075W, strain HOC1, stronger effect = lower value 0.953 | locus YLR058C, strain SHM2 (second series), stronger effect = lower value 0.97 | locus YML094W, strain GIM5, stronger effect = lower value 0.922 | locus YMR219W, strain ESC1, stronger effect = lower value 0.976 | locus YNL153C, strain GIM3, stronger effect = lower value 0.965 | locus YNL298W, strain CLA4 (second series), stronger effect = lower value 0.93 | locus YNL322C, strain KRE1, stronger effect = lower value 0.982 | locus YNR030W, strain Alg12, stronger effect = lower value 0.958 | [97] 0.86 | locus YPR135W, strain CTF4, stronger effect = lower value 0.812
